Assay outcomes from PubChem.
A647 autofl = qHTS Assay for Spectroscopic Profiling in A647 Spectral Region; Compound fluorescence, A647 channel (570/671 nm), Tris buffer; 59,000 tested, under 10 active; AID 592, 2007; max dye-equivalent concentration, M
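Buffer was dispensed, compounds and Alexa 647 standards were pin-transferred, and plates sat 15 min at room temperature. Intensity at 570/671 nm was then converted to dye-equivalent concentration using the plate's A647 standard curve.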
Rhodamine autofl = qHTS Assay for Spectroscopic Profiling in Rhodamine Spectral Region | 59,000 compounds, 0.05% hits | max dye-equivalent concentration, M | Rhodamine-region fluorescence, 547/598 nm, Tris buffer; active compounds read high; in the data active = max dye-equivalent concentration above about 11 nM; inconclusive = between about 1.1 nM and that limit
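Intensities are converted to rhodamine-equivalent concentration using a six-point rhodamine standard on each plate. Compounds sit 15 min at room temperature in 100 mM Tris buffer, pH 8.0; read uses the 547/598 nm excitation/emission pair.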
TexasRed autofl = qHTS Assay for Spectroscopic Profiling in Texas Red Spectral Region | 59,000 compounds, 0.06% hits | Compound fluorescence, Texas Red channel, 547/618 nm; active compounds read high | max dye-equivalent concentration, M; in the data active = max dye-equivalent concentration above about 10 nM; inconclusive = between about 1.1 nM and that limit
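Texas Red-region profiling: compounds in 100 mM Tris pH 8.0 were read at 547/618 nm after 15 min at room temperature. Intensities were normalized against a six-point Texas Red standard series to give dye-equivalent concentration.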
Resorufin fluor = qHTS Assay for Spectroscopic Profiling in Resorufin Spectral Region | Compound fluorescence, resorufin region 547/598 nm, buffer; active compounds read high | max dye-equivalent concentration, M | 59,000 compounds, 0.04% hits
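Dye-equivalent concentration values derive from comparing each well's 547/598 nm fluorescence against resorufin standards included on every plate. Incubation was 15 min at room temperature in 100 mM Tris, pH 8.0.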
Fluorescein autfl = qHTS Assay for Spectroscopic Profiling in Fluorescein Spectral Region. max fluorescein-equivalent concentration, M. 59,000 compounds, 0.91% hits. AID 593, 2007. Compound autofluorescence, 480/540 nm, fluorescein-equivalent; active compounds read high; in the data active = max fluorescein-equivalent concentration above about 10 nM; inconclusive = between about 1.1 nM and that limit
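Read-out is intrinsic compound fluorescence at 480/540 nm (excitation/emission), expressed as dye-equivalent concentration using a fluorescein standard series run on every plate. Compounds sat 15 min at room temperature in 100 mM Tris, pH 8.0.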
A488 fluor = qHTS Assay for Spectroscopic Profiling in A488 Spectral Region. max dye equivalency, M. compound autofluorescence, A488 spectral region, dye equivalency; Compound Type: qHTS ECL - MLSMR. 59,000 compounds, 0.1% hits. AID 591, 2007
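Intrinsic compound fluorescence is measured in 100 mM Tris buffer at pH 8.0 following 15 min incubation at room temperature. Intensities at 480 nm excitation/540 nm emission are calibrated to an on-plate A488 concentration series, giving dye-equivalent concentrations.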
Of the large screens only hits and unclear results are named; the others gave an inactive call; ! = not confirmed by another sample. The list is not random: actives were taken first. Their share in the collection is about 0.96%. Unless noted, the rule behind the calls is not given here.

Cc1cc(C)n(C(=O)COc2c(C)cccc2C)n1	Fluorescein autfl inconclusive
O=c1oc2c(CN3CCOCC3)c(O)ccc2c2c1CCC2	none
CSc1nc(N)c2ncn([C@@H]3O[C@@H](COP(=O)(O)OP(=O)(O)OP(=O)(O)O)[C@@H](O)[C@H]3O)c2n1	none
Cn1ncc(N=Cc2c(O)ccc3ccccc23)c1C(=O)N1CCOCC1	Fluorescein autfl 1.67e-08M
C=CCN1CCc2c(cc(O)c(O)c2Br)[C@H](c2ccccc2)C1	none
Nc1nonc1C(=O)NCCN=Cc1cc(Cc2ccccc2)cc(Br)c1O	Fluorescein autfl 2.02e-08M
Oc1cc(O)cc(/C=C\c2ccc(O)c(O)c2)c1	Fluorescein autfl inconclusive
Cc1ccc2[nH]c3c(c2c1)CN(C(=O)CN1CCN(c2ccccn2)CC1)CC3	Fluorescein autfl 1.79e-08M
COc1ccccc1C1C=C(c2ccc(Cl)cc2)Nc2nc(NS(C)(=O)=O)nn21 (configuration not stated)	TexasRed autofl inconclusive, Fluorescein autfl 1.49e-08M
COc1ccc(C2C=C(c3ccc(Cl)cc3)Nc3nc(NC(C)=O)nn32)cc1 (configuration not stated)	Fluorescein autfl 2.78e-08M
O=c1c(CCc2ccccc2)nc2cnc(N3CCNCC3)nc2n1Cc1ccc(F)cc1	Fluorescein autfl inconclusive
Cc1cccc(-n2c(O)c(C=Nc3c(C)n(C)n(-c4ccccc4)c3=O)c3ccccc3c2=O)n1	Fluorescein autfl 5.7e-08M, A488 fluor inconclusive
COc1ccccc1NC(=O)CC1Nc2ccccc2NC1=O (configuration not stated)	none
CC(=O)Nc1nc2n(n1)C(c1ccc(F)cc1)C=C(c1ccccc1)N2 (configuration not stated)	Fluorescein autfl 1.4e-08M
CCn1c(CSc2nccn2C)nc2cc(C(=O)O)ccc21	Rhodamine autofl 1.74e-08M, TexasRed autofl 2.68e-08M, Resorufin fluor 1.06e-08M, Fluorescein autfl 1.12e-08M
COc1ccccc1C1C=C(c2ccc(Cl)cc2)Nc2nc(N3C(=O)CCC3=O)nn21 (configuration not stated)	Fluorescein autfl inconclusive
Cn1c(=O)c2c(nc(/C=C\c3cccc(Cl)c3)n2C)n(C)c1=O	none
CCOC(=O)N1CCN(c2cc(NCCC(=O)O)c3c4c(onc24)-c2ccccc2C3=O)CC1	Rhodamine autofl inconclusive, TexasRed autofl inconclusive, Fluorescein autfl 7.99e-08M, A488 fluor inconclusive
CN(C)c1ccc(N=Cc2nc(-c3ccccc3)oc2O)cc1	Fluorescein autfl 4.5e-08M, A488 fluor inconclusive
CCC1C2CN(C(C)=O)CC=C2C(C#N)=C(N)C1(C#N)C#N (configuration not stated)	Fluorescein autfl inconclusive
CCn1cc(C(=O)NCc2ccco2)c(=O)c2cc(S(=O)(=O)N3CCCCCC3)ccc21	none
COc1cccc(-c2cncnc2NCCc2c[nH]c3ccc(OC)cc23)c1	Fluorescein autfl inconclusive
CCOC(=O)CNC(=O)c1cc(-c2ccc3c(c2)OCCO3)oc1C	Fluorescein autfl 4.52e-08M, A488 fluor inconclusive
CC(C)[C@@H]1OC(=O)C=CC=CC=CC=CC=CC[C@@H](O)[C@H](C)[C@@H](O)C[C@H](O)C[C@H](O)C[C@H](O)C[C@H](O)C[C@H](O)C[C@H](O)C=C[C@@H]1C	TexasRed autofl inconclusive
N#Cc1c(N2CCCCC2)nc(N2CCCCC2)c2c1CCN(Cc1ccccc1)C2	Fluorescein autfl 4.8e-08M, A488 fluor inconclusive
COc1ccc([C@@H]2CC(=O)c3c(O)cc(O[C@@H]4O[C@@H](CO[C@@H]5O[C@@H](C)[C@@H](O)[C@@H](O)[C@H]5O)[C@@H](O)[C@@H](O)[C@H]4O)cc3O2)cc1O	Fluorescein autfl inconclusive
CC1(C)Cc2c(c(-c3ccco3)[nH]c(=O)c2C#N)CS1	TexasRed autofl inconclusive, Fluorescein autfl 8.7e-08M, A488 fluor inconclusive
COc1ccc(CNC(=O)c2cc3c(=O)n4ccccc4nc3n(Cc3cccnc3)c2=N)cc1	Fluorescein autfl 1.15e-07M, A488 fluor inconclusive
COc1ccc2c(c1)[C@]1(C)CCC[C@](C)(CO)[C@@H]1CC2	none
CCN(CC)c1ccc2c(c1)C(=O)N(C)C2=O	TexasRed autofl inconclusive, Fluorescein autfl 1.13e-08M
CCCCCCNC(=O)C(C#N)c1nc2ccccc2nc1N1CCOCC1 (configuration not stated)	Fluorescein autfl 4.12e-07M, A488 fluor 3.02e-08M
Nc1ncnc2c1ncn2[C@@H]1O[C@@H](C(=O)NC2CC2)[C@H](O)[C@@H]1O	TexasRed autofl inconclusive, Fluorescein autfl inconclusive
Cc1c(N=Cc2ccc(Cl)o2)c(=O)n(-c2ccccc2)n1C	Fluorescein autfl inconclusive
O=C1c2ccccc2-c2onc3ccc(NCc4ccco4)c1c23	Rhodamine autofl 1.99e-08M, TexasRed autofl 1.78e-08M, Resorufin fluor 1.71e-08M, Fluorescein autfl 1.21e-06M, A488 fluor 5.37e-08M
COc1cccc(Cn2c(=O)c(-c3cccc(C#N)c3)nc3cnc(Nc4ccccc4)nc32)c1	Fluorescein autfl 1.28e-08M
C=CCNc1nc(N)c(C(=O)Nc2cc(C)on2)s1	none
Cn1c(CN2CCCCC2)c(C#N)c2ccccc21	Fluorescein autfl 2.5e-08M
COc1ccc(C(=O)N2CCC3(CCCN(c4ncccn4)C3)CC2)cc1	none
COCCNC(=O)C(C#N)c1nc2ccccc2nc1N1CCCCCC1 (configuration not stated)	Fluorescein autfl inconclusive
CC(C)COc1nc2ccccc2nc1C(C#N)C(=O)NC1CCCCC1 (configuration not stated)	Fluorescein autfl 7.32e-08M, A488 fluor inconclusive
O=C(c1ccccc1C(=O)N1CCN(c2ccccc2)CC1)N1CCN(c2ccccc2)CC1	Fluorescein autfl 1.55e-08M
N#Cc1c(C(F)(F)F)cc(-c2ccccc2)nc1SCc1nc(N)nc(N2CCOCC2)n1	Fluorescein autfl 1.62e-08M
COc1ccc(NC(=O)/C=C\c2ccc(Cl)cc2)cc1	TexasRed autofl inconclusive, Fluorescein autfl inconclusive
NCCN1C(=O)c2ccccc2[C@@]1(O)c1ccc(Cl)cc1	none
CN1C2C=C3C(C#N)=C(N)C(C#N)(C#N)[C@@H](c4ccsc4)[C@@H]3C1CC2 (some centres not stated)	TexasRed autofl inconclusive
O=c1nccc(NCc2ccco2)[nH]1	TexasRed autofl inconclusive, Fluorescein autfl inconclusive
C[C@@]12C(=O)OC(=O)[C@@]1(C)[C@H]1CC[C@@H]2O1	TexasRed autofl inconclusive, Fluorescein autfl inconclusive
CCCCNC(=O)c1cc2c(=O)n3cccc(C)c3nc2n(Cc2ccncc2)c1=N	TexasRed autofl inconclusive, Fluorescein autfl 1.6e-08M
c1ccc(-c2nnc(Cn3c4ccccc4c4nc5ccccc5nc43)o2)cc1	Fluorescein autfl inconclusive
CCCCCCNC(=O)C(C#N)c1nc2ccccc2nc1N1CCCC1 (configuration not stated)	Fluorescein autfl 8.01e-07M, A488 fluor 4.11e-08M
